The results in this text go back to ChEMBL document CHEMBL3433997, “St. Jude Leishmania screening dataset” (2016).

This test addresses Glucose transporter (Leishmania mexicana) (UniProt O61059). Nature of the test: ST_JUDE_LEISH: Cytotoxicity at 2uM final concentration against transgenic Leishmania Mexicana promastigotes LmGT2 that are glucose transport deficient and complemented with the L. Mexicana glucose transporter 2. Activity is measured by DNA content using SYBR green in vitro. The class given is functional.
Regarding `CC1CCNc2ccc(Cc3cnc(N)nc3N)cc21` (stereo not given), the inhibition (in general, the relative decrease from the control value, in per cent) turned out to be 2.05%. Take `N#Cc1ccc(CN2CCC(Oc3ccc(NC(=O)c4cccs4)cc3Cl)CC2)cc1`: the inhibition was 8.03%.

Consider `Cc1ccc(O)cc1Nc1ccnc2cc(-c3csc(CN(C)CCN(C)C)n3)ccc12`, for which the inhibition came to 0.38%. The figure for `CCN(CC)CCCN1CCN(C(=O)c2cccc(-c3noc(C(F)(F)F)n3)c2)CC1` is 4%; for `Cc1ccc(Oc2c(-c3ccccc3CN3CCCC3CN(C)C)cnn(C)c2=O)cn1` (stereo not given) it is 5.57%; for `CC(C)c1ccc(CN2CCCCC(NC(=O)c3cc(-c4ccccc4F)cs3)C2)cc1` (stereo not given) it is 11.2%. The figure for `CN1CC[C@@H](Oc2cc(CNC(=O)c3ccc(-c4ccc(Cl)cc4)s3)ccc2C(F)(F)F)C1` is -1.59%; for `Cc1ccc(C(=O)Nc2cc(S(=O)(=O)N3CCCC3)ccc2OCC(F)(F)F)cc1` it is 4.69%. For `CC1CN(c2cnn(C/C=C/c3ccc(NC(=O)c4ccc(Cl)cc4)cc3)c(=O)c2Cl)CC(C)N1` (stereo not given), the inhibition is -1.49%. Regarding `COc1cc(C(=O)Nc2ccc(-c3nc4ccccc4[nH]3)cc2)cc(OC)c1OC`, the inhibition came to 3.39%. The result for `COc1cc(NCC(O)CNc2cc(OC)c3ccccc3n2)nc2ccccc12` reads 4.93%. For `CC1CN(c2ccc3occ(C(=O)Nc4ccc(-c5ccncc5)c(Cl)c4)c3c2)CC(C)N1C` (stereo not given), the inhibition is 1.93%. The figure for `Cc1ccc(NC(=O)c2ccc3ncccc3c2)cc1OC1CCN(C(C)C)C1` (stereo not given) is 9.34%; for `Oc1ccc(CCNCCCCCCNCCc2ccc(-c3ccccc3)cc2)cc1O` it is 1.57%; for `COc1ccccc1N1CCN(C(C(=O)NCc2ccc3c(c2)OCO3)c2ccc3c(c2)OCCCO3)CC1` (stereo not given) it is 3.62%. The result for `Cc1cccc2nc(-c3ccc(-c4ccc(CN5CCN(c6ccc(C#N)cn6)CC5)cc4)s3)[nH]c12` reads -0.38%. The result for `Cc1cccc2nc(-c3ccc(-c4cccc(NC(=O)Nc5cccc(C#N)c5)c4)cc3)[nH]c12` reads -1.23%; that for `COc1cccc(CNC(=O)c2ccnc(-c3ccc(CNCCOc4ccccc4)cc3)c2)c1`, 1.51%; that for `CCc1cn2c3c(cc(C(=O)N[C@@H](Cc4cccc(F)c4)[C@H](O)CNC4CCCCC4)cc13)N(C)S(=O)(=O)CC2`, -0.81%. Turning to `c1ccc2c(c1)ncn2-c1ccnc(Nc2ccncc2)n1`, the inhibition is 6.75%.

On to `Cc1cc(=NN=Cc2ccc(F)cc2)c2cc(C(F)(F)F)ccc2[nH]1`, for which the inhibition is 0.92%. The result for `CCN(CC)c1ccc2nc(N)nc(N)c2c1` reads 7.56%; that for `CCCCN1Cc2c(n(CC(=O)Nc3ccccc3)c3cc(-c4ccccc4)nn3c2=O)C1=O`, 1.8%.

With `N#CCCN1CCN(Cc2cccc(-c3ccc(-c4nc5cc(C(F)(F)F)ccc5[nH]4)cc3)c2)CC1`, the inhibition was found to be 2.78%.

In the case of `COC(=O)c1ccc2nc(-c3ccc(/C=C/C(=O)NC4CCN(Cc5ccccc5)CC4)cc3)[nH]c2c1`, the inhibition is 5.84%. The result for `CC(C)COc1ccc(Cl)cc1Cc1ccc(-c2nc3cc(CCN(C)C)ccc3[nH]2)o1` reads 3.29%; that for `CN1CCCN(Cc2ccc(-c3ccc(NS(=O)(=O)c4cccc5cccnc45)cc3)cc2)CC1`, 0.05%. The result for `Cc1cc(N[C@@H](Cc2ccccc2)C(=O)NCCOc2ccccc2)nc(NCC2CCCCC2)n1` reads 0.5%; that for `COc1ccc2[nH]c(C)cc(=NN=Cc3ccc(F)cc3)c2c1`, 1.88%. The figure for `Cc1sc(N2CCN(C)CC2)nc1C(=O)Nc1ccc(F)cc1C(F)(F)F` is 3.75%. On to `O=c1[nH]nc(-c2ccc(N3CCCC3)c([N+](=O)[O-])c2)c2ccccc12`, for which the inhibition was found to be 4.21%. The result for `NC1CCN(Cc2ccc(-c3cccc(-c4nc5ccccc5[nH]4)c3)cc2)C1` (stereo not given) reads 5.76%. The result for `CC(CN(C)C)C(=O)Nc1cccc(-c2ccc(-c3nc4ccccc4[nH]3)cc2)c1` (stereo not given) reads 7.36%. The figure for `COc1cccc(Nc2nc(N)c3ccccc3n2)c1` is 7.62%; for `O=C(Nc1cccc(OC2CCN(Cc3ccc(F)cc3)CC2)c1)c1ccc(C(F)(F)F)cc1` it is 0.79%; for `Oc1ccc(CCNCCCCCCNCCCc2ccc(Cl)cc2)cc1O` it is 4.05%. On to `O=C(Nc1ccccc1O)c1ccc(Oc2cccc(C(=O)Nc3ccccc3O)c2)cc1`, for which the inhibition turned out to be 1.13%.

Regarding `Cc1ccccc1C1CCN(C2CCC(NC(=O)/C=C/c3cc(F)ccc3F)CC2)CC1` (stereo not given), the inhibition came out at 3.64%. The result for `CC(C)N1CCN(c2ccc(OCCCN3CCN(c4cccc(Cl)c4Cl)CC3)c(C(F)(F)F)c2)CC1` reads -0.82%. In the case of `COc1ccc(NC(=O)Nc2cc(C)nc3ccccc23)cc1Cl`, the inhibition was determined as 7.39%.
